From PubChem BioAssay
A number with no mark means an inactive call. Active and inactive are the calls of the source.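 The calls were made as follows: active = thallium flux through the channel raised or lowered by more than 3 SD from vehicle-only wells, actives on both sides; inactive = the rest.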

The compounds below were run on R275C/beta2Delta (assay: modulators of BK channel variants, profiling panel, selectivity assay, cell-based, U2OS BacMam, thallium flux, beta subunits (AID 1259406;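 also: initial slope of Thallos dye fluorescence rise after thallium is added; log ratio against the mean of 0.3% DMSO vehicle wells on the same plate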)). Settings: at 30 µM.

`CCOC(=O)c1nn(-c2ccc(C(C)(C)C)cc2)c(=O)c(C#N)c1C` was tested, and the log fold change Tl+ flux was -0.219 (active).
With `CC(C)n1c(SCC(=O)c2ccccc2)nc2cc(Cl)ccc21` the log fold change Tl+ flux was -0.0838 (active).
With `CN1c2ccccc2C(C)(C)C12C=Cc1cc(Br)cc([N+](=O)[O-])c1O2` (stereo not drawn) the log fold change Tl+ flux was 0.0868 (active).

`O=C(NC(=O)N1CCCCC1)c1cc(Br)cc(Br)c1` and `COc1cccc(N2CC(=O)N(NC(=O)NC3CCCCC3)CC2=O)c1` are within 0.2 log units of each other in log fold change Tl+ flux: -0.0701 for the first, -0.0493 for the second.

`O=S(=O)(Nc1ccccc1SCc1ccc2nonc2c1)c1cccs1` and `O=C(O)c1cccc(CSc2cccs2)c1` are within 0.2 log units of each other in log fold change Tl+ flux: -0.00587 for the first, 0.018 for the second.

`NC(=O)CN1C(=O)C(=Cc2ccco2)N=C1c1ccccc1` and `NC(=O)c1nnn(-c2ccc([N+](=O)[O-])cc2)c1-c1ccccc1` are within 0.2 log units of each other in log fold change Tl+ flux: -0.0538 for the first, 0.0277 for the second.

`COc1cc(C(F)(F)F)nc2ccc(C#CCOC(=O)Nc3cccc(Cl)c3)cc12` and `CCOC(=O)c1ccc(OCC#Cc2ccc(C(F)(F)F)cn2)cc1` are within 0.2 log units of each other in log fold change Tl+ flux: -0.0125 for the first, -0.0497 for the second.

`Cc1ccc(S(=O)(=O)c2ncsc2SCc2ccc(Cl)cc2Cl)cc1` and `Clc1ccc(Sc2cn[nH]c2-c2ccc3c(c2)OCCO3)cc1` are within 0.2 log units of each other in log fold change Tl+ flux: -0.0166 for the first, -0.0611 for the second.

`CN1c2ccsc2C(=O)C(=NNc2cccc(C(F)(F)F)c2)S1(=O)=O` and `NC(C=Cc1cc(C(F)(F)F)cc(C(F)(F)F)c1)=NOC(=O)c1c(F)cccc1F` are within 0.2 log units of each other in log fold change Tl+ flux: 0.00493 for the first, -0.0168 for the second.

`O=C(OCCSc1sccc1[N+](=O)[O-])c1ccc(Cl)cc1` and `O=C(O)C(Cc1ccccc1[N+](=O)[O-])=NNc1ccccc1` are within 0.2 log units of each other in log fold change Tl+ flux: 0.0149 for the first, 0.0201 for the second.

`CCSc1n[nH]c(=S)s1` and `CSc1cc(C(C)(C)C)[nH]n1` are within 0.2 log units of each other in log fold change Tl+ flux: 0.0134 for the first, -0.014 for the second.

`CCC(=NOc1ccc(C(F)(F)F)cn1)c1ccc(-c2ccccc2F)cc1` and `O=C(Nc1ccc(OC(F)(F)F)cc1)OC1CN(C(c2ccccc2)c2ccccc2)C1` are within 0.2 log units of each other in log fold change Tl+ flux: 0.0154 for the first, -0.0123 for the second.

`Cc1cc(CNCC(O)C(F)(F)F)no1` (stereo not drawn) and `Cc1cc(NS(=O)(=O)c2ccc(NC(=O)c3nccnc3C(=O)O)cc2)no1` are within 0.2 log units of each other in log fold change Tl+ flux: -0.018 for the first, -0.0352 for the second.

`Cc1nn(-c2ccccc2)nc1C(=O)NNC(=O)CSCc1cccc2ccccc12` and `Cc1cc2c(NC(=O)c3ccccc3C(=O)O)cccc2nn1` are within 0.2 log units of each other in log fold change Tl+ flux: -0.0226 for the first, -0.00027 for the second.

`Cc1ccc(S(N)(=O)=O)c(I)c1` and `Cc1c(O)nc2ccccn2c1=O` are within 0.2 log units of each other in log fold change Tl+ flux: -0.00341 for the first, 0.00886 for the second.

`COCCCNC1=C(C#N)C(=O)NC(c2cccs2)S1` (stereo not drawn) and `Cn1cnc([N+](=O)[O-])c1Sc1cccs1` are within 0.2 log units of each other in log fold change Tl+ flux: 0.0144 for the first, 0.0288 for the second.

`Cc1ncc(CSc2nc(C(C)(C)C)cs2)c(CO)c1O` and `CC(C)(C)c1cc2nc(C(F)(F)F)cc(NN=Cc3ccccc3)n2n1` are within 0.2 log units of each other in log fold change Tl+ flux: 0.0196 for the first, -0.0336 for the second.

`O=C(CC(=O)NNC(=O)c1ccc(F)cc1)NNC(=O)c1ccc(F)cc1` and `N#CC(CCC(=O)O)(CCC(=O)O)S(=O)(=O)c1ccccc1` are within 0.2 log units of each other in log fold change Tl+ flux: 0.0309 for the first, 0.0211 for the second.

`Cc1cccc(N=Cc2cc(Cl)cc(Cl)c2O)c1C` and `Cc1cc(-c2nn(C)c(=O)c3ccccc23)cc(C)c1O` are within 0.2 log units of each other in log fold change Tl+ flux: 0.0671 for the first, -0.0115 for the second.

`Fc1cccc(Cl)c1CSc1nccn1-c1cccnc1` and `O=C1NC2CC2N1C(=O)OCc1ccccc1` (stereo not drawn) are within 0.2 log units of each other in log fold change Tl+ flux: 0.0125 for the first, 0.0219 for the second.

`CC(C)(C)OC(=O)N1CCC(c2nc(-c3ccc(Cl)s3)cs2)CC1` and `CC(C)(C)NC(=O)NCCO` are within 0.2 log units of each other in log fold change Tl+ flux: 0.0302 for the first, -0.014 for the second.

What follows are compounds tested on R275C/beta4 in the same assay as above. Settings: at 30 µM.

In the case of `CCOC(=O)c1nn(-c2ccc(C(C)(C)C)cc2)c(=O)c(C#N)c1C`, the log fold change Tl+ flux is reported as -0.26 (active).
`Cc1nn(-c2ccccc2)nc1C(=O)NNC(=O)CSCc1cccc2ccccc12` was tested, and the log fold change Tl+ flux was 0.097 (active).
`O=C(Nc1ccc(OC(F)(F)F)cc1)OC1CN(C(c2ccccc2)c2ccccc2)C1` was tested, and the log fold change Tl+ flux was 0.0956 (active).

`O=C(NC(=O)N1CCCCC1)c1cc(Br)cc(Br)c1` and `COc1cccc(N2CC(=O)N(NC(=O)NC3CCCCC3)CC2=O)c1` are within 0.2 log units of each other in log fold change Tl+ flux: -0.0253 for the first, -0.00116 for the second.

`O=S(=O)(Nc1ccccc1SCc1ccc2nonc2c1)c1cccs1` and `O=C(O)c1cccc(CSc2cccs2)c1` are within 0.2 log units of each other in log fold change Tl+ flux: -0.0288 for the first, 0.0269 for the second.

`NC(=O)CN1C(=O)C(=Cc2ccco2)N=C1c1ccccc1` and `NC(=O)c1nnn(-c2ccc([N+](=O)[O-])cc2)c1-c1ccccc1` are within 0.2 log units of each other in log fold change Tl+ flux: 0.0139 for the first, 0.0182 for the second.

`COc1cc(C(F)(F)F)nc2ccc(C#CCOC(=O)Nc3cccc(Cl)c3)cc12` and `CCOC(=O)c1ccc(OCC#Cc2ccc(C(F)(F)F)cn2)cc1` are within 0.2 log units of each other in log fold change Tl+ flux: -0.00958 for the first, -0.0346 for the second.

`Cc1ccc(S(=O)(=O)c2ncsc2SCc2ccc(Cl)cc2Cl)cc1` and `Clc1ccc(Sc2cn[nH]c2-c2ccc3c(c2)OCCO3)cc1` are within 0.2 log units of each other in log fold change Tl+ flux: -0.0112 for the first, -0.0292 for the second.

`CN1c2ccsc2C(=O)C(=NNc2cccc(C(F)(F)F)c2)S1(=O)=O` and `NC(C=Cc1cc(C(F)(F)F)cc(C(F)(F)F)c1)=NOC(=O)c1c(F)cccc1F` are within 0.2 log units of each other in log fold change Tl+ flux: -0.00494 for the first, 0.0381 for the second.

`O=C(OCCSc1sccc1[N+](=O)[O-])c1ccc(Cl)cc1` and `O=C(O)C(Cc1ccccc1[N+](=O)[O-])=NNc1ccccc1` are within 0.2 log units of each other in log fold change Tl+ flux: -0.01 for the first, 0.0231 for the second.

`CC(C)n1c(SCC(=O)c2ccccc2)nc2cc(Cl)ccc21` and `Cc1cc2c(NC(=O)c3ccccc3C(=O)O)cccc2nn1` are within 0.2 log units of each other in log fold change Tl+ flux: -0.0424 for the first, -0.0138 for the second.

`CCSc1n[nH]c(=S)s1` and `CSc1cc(C(C)(C)C)[nH]n1` are within 0.2 log units of each other in log fold change Tl+ flux: 0.0178 for the first, 0.047 for the second.

`CCC(=NOc1ccc(C(F)(F)F)cn1)c1ccc(-c2ccccc2F)cc1` and `CC(C)(C)c1cc2nc(C(F)(F)F)cc(NN=Cc3ccccc3)n2n1` are within 0.2 log units of each other in log fold change Tl+ flux: 0.0265 for the first, -0.0304 for the second.

`Cc1cc(CNCC(O)C(F)(F)F)no1` (stereo not drawn) and `Cc1cc(NS(=O)(=O)c2ccc(NC(=O)c3nccnc3C(=O)O)cc2)no1` are the same in log fold change Tl+ flux: 0.0165 for the first, 0.0165 for the second.

`Cc1ccc(S(N)(=O)=O)c(I)c1` and `Cc1c(O)nc2ccccn2c1=O` are within 0.2 log units of each other in log fold change Tl+ flux: 0.00339 for the first, 0.0309 for the second.

`COCCCNC1=C(C#N)C(=O)NC(c2cccs2)S1` (stereo not drawn) and `Cn1cnc([N+](=O)[O-])c1Sc1cccs1` are within 0.2 log units of each other in log fold change Tl+ flux: -0.0186 for the first, 0.0285 for the second.

`Cc1ncc(CSc2nc(C(C)(C)C)cs2)c(CO)c1O` and `CC(C)(C)OC(=O)N1CCC(c2nc(-c3ccc(Cl)s3)cs2)CC1` are within 0.2 log units of each other in log fold change Tl+ flux: 0.00379 for the first, 0.0463 for the second.

`O=C(CC(=O)NNC(=O)c1ccc(F)cc1)NNC(=O)c1ccc(F)cc1` and `N#CC(CCC(=O)O)(CCC(=O)O)S(=O)(=O)c1ccccc1` are within 0.2 log units of each other in log fold change Tl+ flux: -0.00647 for the first, -0.014 for the second.

`CN1c2ccccc2C(C)(C)C12C=Cc1cc(Br)cc([N+](=O)[O-])c1O2` (stereo not drawn) and `Cc1cc(-c2nn(C)c(=O)c3ccccc23)cc(C)c1O` are within 0.2 log units of each other in log fold change Tl+ flux: 0.0424 for the first, 0.0138 for the second.

`Cc1cccc(N=Cc2cc(Cl)cc(Cl)c2O)c1C` and `Fc1cccc(Cl)c1CSc1nccn1-c1cccnc1` are within 0.2 log units of each other in log fold change Tl+ flux: 0.00158 for the first, 0.0207 for the second.

`CC(C)(C)NC(=O)NCCO` and `O=C1NC2CC2N1C(=O)OCc1ccccc1` (stereo not drawn) are within 0.2 log units of each other in log fold change Tl+ flux: 0.00214 for the first, -0.029 for the second.
